Test results taken from article PMC4336329 (PLoS ONE, 2015).
Screen size: about 310,000 compounds; about 14,000 (4.5%) showed an effect of 50% or more. The effect is printed as a negative number. The full list was thinned out, with strong results kept by preference.

Target: human ether-à-go-go-related gene (hERG) potassium channel (human, UniProt Q12809)
Test: primary screen, population patch clamp on CHO cells stably expressing hERG; higher = less effect of the substance
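Further: peak tail current of the secondary pulse compared with the same well before compound.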

Chain of human ether-à-go-go-related gene (hERG) potassium channel (Q12809 whole entry, looked up): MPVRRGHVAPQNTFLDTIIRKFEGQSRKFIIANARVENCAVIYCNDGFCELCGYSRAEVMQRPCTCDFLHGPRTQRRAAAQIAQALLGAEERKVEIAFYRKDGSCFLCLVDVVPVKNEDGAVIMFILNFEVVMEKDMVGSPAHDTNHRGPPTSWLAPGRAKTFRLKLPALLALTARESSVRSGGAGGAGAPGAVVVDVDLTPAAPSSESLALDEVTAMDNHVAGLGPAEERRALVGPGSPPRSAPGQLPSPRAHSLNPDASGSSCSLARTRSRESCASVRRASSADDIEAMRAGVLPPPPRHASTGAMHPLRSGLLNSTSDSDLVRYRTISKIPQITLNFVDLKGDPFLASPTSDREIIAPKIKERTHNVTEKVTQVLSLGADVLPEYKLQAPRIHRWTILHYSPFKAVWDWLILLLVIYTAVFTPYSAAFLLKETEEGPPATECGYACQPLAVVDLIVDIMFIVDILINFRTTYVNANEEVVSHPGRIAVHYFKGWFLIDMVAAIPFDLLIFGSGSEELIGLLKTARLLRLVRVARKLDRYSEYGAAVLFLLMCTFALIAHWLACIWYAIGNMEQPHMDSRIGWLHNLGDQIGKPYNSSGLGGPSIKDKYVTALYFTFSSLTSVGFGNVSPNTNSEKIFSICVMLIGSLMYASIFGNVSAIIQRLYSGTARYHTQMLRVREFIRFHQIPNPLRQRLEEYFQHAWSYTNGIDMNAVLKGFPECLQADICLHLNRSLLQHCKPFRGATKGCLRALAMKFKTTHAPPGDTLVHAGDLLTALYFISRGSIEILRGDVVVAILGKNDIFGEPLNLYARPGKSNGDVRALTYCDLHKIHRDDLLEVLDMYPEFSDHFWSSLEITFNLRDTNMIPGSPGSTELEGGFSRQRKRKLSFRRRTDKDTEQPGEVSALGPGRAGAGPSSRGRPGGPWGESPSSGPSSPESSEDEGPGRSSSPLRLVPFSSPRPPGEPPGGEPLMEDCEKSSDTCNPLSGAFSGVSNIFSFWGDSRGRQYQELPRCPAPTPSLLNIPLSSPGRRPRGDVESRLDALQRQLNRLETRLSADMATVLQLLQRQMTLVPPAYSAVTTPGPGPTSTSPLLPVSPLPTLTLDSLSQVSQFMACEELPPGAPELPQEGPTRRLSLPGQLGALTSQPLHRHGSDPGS

| SMILES | hERG current change (%, negative = inhibition) at 10uM [%] |
| --- | --- |
| CN(Cc1cccc(-n2cccn2)c1)Cc1cn(C)nc1-c1ccccc1F | 15.9 |
| CC(NC(=O)Cn1cnnn1)C12CC3CC(CC(C3)C1)C2 (centres unmarked) | 7.75 |
| CCn1c(CCNC(=O)c2cccs2)nnc1SCC(=O)NC1CCCCC1 | 0.651 |
| O=C(NCC(=O)N(c1ccc(Cl)cc1)C(C(=O)NC1CCCC1)c1ccncc1)c1ccco1 (centres unmarked) | -5.29 |
| CCOc1cc(/C=N/NC(N)=O)cc(Br)c1OCC(=O)Nc1cccc2ccccc12 | 18.4 |
| COC(=O)Oc1ccc(/C=C/C(=O)OC(C)C)cc1OC(=O)OC | 1.69 |
| CCSCCOC(=O)C1=C(C)N(C)C(=O)NC1c1ccc2c(c1)OCO2 (centres unmarked) | 5.29 |
| CCN(CC)CCNC(C(=O)Nc1cccc(C(C)=O)c1)c1ccccc1.O=C(O)C(=O)O (centres unmarked) | -79.1 |
| CCOCCCNC(=O)c1cc2c(=O)n3cccc(C)c3nc2s1 | 12.6 |
| Cc1ccc2c(c1)cc(CN(Cc1ccco1)C(=O)N1CCOCC1)c1nnnn12 | -14.7 |
| COC(=O)C(C(=O)OC)C(C[N+](=O)[O-])c1ccc(OC)cc1 (centres unmarked) | -6.91 |
| O=C(CN(C1CCCCC1)S(=O)(=O)c1ccccc1)NCc1cccnc1 | -30 |
| Cc1ccnc(N2CCC(C(=O)NCc3ccc(F)cc3)CC2)n1 | -12 |
| CN(C)c1ccc(NS(=O)(=O)c2ccc(-c3csnn3)cc2)cc1 | 13.1 |
| CCN1CCN(C(=O)c2cc3cc(F)ccc3[nH]2)CC1 | -65 |
| Cc1ccc(-c2c[n+](CC(=O)N3c4ccccc4Sc4ccccc43)c3n2CCC3)cc1.[Cl-] | -49.1 |
| COc1cc(N=CC2=C(O)c3ccccc3C2=O)cc(OC)c1 | 8.36 |
| CCOC(=O)C1(CCOC)CCN(Cc2ccc(COC)o2)CC1 | 32.9 |
| CC(=O)c1cc(C(=O)NC2CCCc3c2cnn3-c2cc(C)cc(C)c2)[nH]n1 (centres unmarked) | -23 |
| C=CCn1c(SCC(=O)NC2CCCCC2)nnc1-c1ccc(OC)cc1 | -12 |
| CC(C)CCN(C(=S)Nc1cccc(F)c1)C1CCN(C(C)C)CC1 | -42.9 |
| CCCCOc1ccc(C(=O)NCC(=O)N2CCN(Cc3ccc4c(c3)OCO4)CC2)cc1 | -42.4 |
| CCN(CC)C(=S)SCC(=O)Nc1cccc(C(F)(F)F)c1 | -10 |

| SMILES | hERG current change (%, negative = inhibition) at 10uM [%] |
| --- | --- |
| Cc1c(NC(=S)NC(=O)C(c2ccccc2)c2ccccc2)cccc1C(=O)O | -3.41 |
| COc1ccc(S(=O)(=O)N2CCCCCC2)cc1NC(=O)CN1C(=O)NC(C)(c2ccccc2)C1=O (centres unmarked) | -31.4 |
| CCC(C)(C)n1nnnc1C(c1ccc(OC)c(OC)c1)N1CCN(c2ccc(OC)cc2)CC1.Cl (centres unmarked) | -15.9 |
| COc1ccc(/C=C/CN2CCCC(CO)(Cc3cccc(Cl)c3)C2)cc1 (centres unmarked) | -50.8 |
| Nc1c(S(=O)(=O)c2cc(Cl)ccc2Cl)c2nc3ccccc3nc2n1CCN1CCOCC1 | -15.3 |
| CCN1CCN(C(=O)c2ccc3nc(-c4ccccc4)c(-c4ccccc4)nc3c2)CC1 | -17.4 |
| CN(C)CCCOc1cccc(Cl)c1.O=C(O)C(=O)O | -19.5 |
| Cc1ccc(NC(=O)CN2c3cccc4cccc(c34)S2(=O)=O)cc1S(=O)(=O)N1CCOCC1 | 0.358 |
| COC1CCCN(C(=O)c2ccc(OC3CCN(S(=O)(=O)N(C)C)CC3)cc2)C1 (centres unmarked) | 8.14 |
| Cc1ccc(CNC(=O)CN2C(=O)CSc3ccc(S(=O)(=O)N4CCC(C)CC4)cc32)cc1 | -27.4 |
| O=C(c1ccco1)N1CCN(Cc2cc(=O)c(OCc3ccc(F)cc3)co2)CC1 | -62.2 |
| Nc1ccc(-n2cnc3cc([N+](=O)[O-])ccc32)cc1 | 1.35 |
| CC1(C)C(=O)N(c2ccccc2Cl)C(=O)c2ccccc21 | -18.2 |
| COc1cccc(NC(=O)C(=O)NCC(c2ccco2)N2CCc3ccccc3C2)c1 (centres unmarked) | -9.29 |
| Cc1cc(C)c(C#N)c(SCc2ccc([N+](=O)[O-])cc2)n1 | 15.9 |
| CC(C)CNC(=O)CSc1nc2nn(-c3ccccc3)c(=O)c-2c2n1CCCCC2 | -18 |
| Cc1cccc(C(=O)NNC(=O)c2ccc(Br)cc2)c1 | 4.62 |
| O=C(Nc1ccccc1N1CCCC1)c1cccc(F)c1 | 6.24 |
| CN1CCc2c(sc(NC(=O)c3ccc4ccccc4c3)c2C(N)=O)C1.Cl | -5.05 |
| Cc1cc(C(=O)N/N=C/C=C/c2cccc([N+](=O)[O-])c2)n[nH]1 | -3.28 |
| CCCC[C@@H]1C[C@H]1[C@@H](NC(=O)c1cccs1)c1ccc(Cl)cc1 | -9.44 |
| O=C(/C=C/c1ccccc1)NCCS(=O)(=O)N1CCN(c2ccccc2F)CC1 | -3.41 |
| COC(=O)C1Cc2c([nH]c3ccccc23)C(C)N1 (centres unmarked) | -9.61 |

| SMILES | hERG current change (%, negative = inhibition) at 10uM [%] |
| --- | --- |
| Cc1ccc2c(c1)N(C(=O)CCC(=O)NCCCN(C)Cc1ccccc1)CCO2 | -68.3 |
| CCc1cccc(NC(=O)c2cccc(S(=O)(=O)N3CCN(C)CC3)c2)c1 | -53.9 |
| CS(=O)(=O)c1cccc(C(=O)NCc2ccc(F)cc2)c1 | 0.5 |
| O=C(COC(=O)CC1Sc2ccccc2NC1=O)NCc1ccccc1 (centres unmarked) | -21.4 |
| O=c1c2cc([N+](=O)[O-])cc([N+](=O)[O-])c2[nH]n1-c1ccccc1 | 17.2 |
| CCn1c(CC(=O)Nc2ccccc2F)nnc1SCC(=O)Nc1nnc(C)s1 | -22.2 |
| COc1cccc(C(=O)NC2CCN(CC(=O)Nc3ccccc3Cl)CC2)c1 | -55.4 |
| O=C(COc1ccc(CO)cc1)Nc1ccc(F)cc1 | 0.156 |
| CCCNC(=O)COC(=O)c1cccnc1Nc1ccccc1F | -9.21 |
| COc1ccc(/C=N/NC(=O)CCC(=O)Nc2ccc(F)cc2)c(OC)c1 | 14.9 |
| COc1ccc(CCN(C)C2CCCN(C(=O)CCSC)C2)cc1OC (centres unmarked) | -57.2 |
| Cc1ccc(S(=O)(=O)CCc2nc3ccccc3[nH]2)cc1 | -17.6 |
| Cc1c(CCC(=O)NCCCn2ccnc2)c(=O)oc2c(C)c3occ(C(C)(C)C)c3cc12 | -67 |
| CCOc1ccc(/C=C2\SC(=S)N(NC(=O)c3ccncc3)C2=O)cc1OC | 16.9 |
| NNC(=O)CN1C(c2ccc(Cl)cc2)=Nc2ccc(Br)cc2C1c1ccccc1 (centres unmarked) | -53.3 |
| COc1ccc(C(=O)NC(=S)Nc2ccc3[nH]c(=O)[nH]c3c2)cc1 | 15.5 |
| Cn1nc(C(C)(C)C)cc1C(=O)NNC(=O)c1ccccc1Cl | 14.1 |
| CCOc1ccc(NCc2nc3ccccc3n2CCOc2ccccc2)cc1 | -11.6 |
| COc1ccc(C(=O)Nc2nnc(S(=O)(=O)N(C)Cc3ccccc3)s2)cc1 | 7.21 |
| COc1cccc(CN2CCN(Cc3cc(OC)c(OC)cc3OC)CC2)c1.O=C(O)C(=O)O | -29.1 |
| COC(=O)c1ccccc1OCCN1CCCCCC1.O=C(O)C(=O)O | -46.2 |
| Cc1sc2ncn(CC(=O)N3CCN(c4ccc(F)cc4)CC3)c(=O)c2c1S(=O)(=O)N1CCOCC1 | -64.3 |
| c1ccc2c3c([nH]c2c1)C(C1CCCCC1)N(Cc1ncc[nH]1)CC3 (centres unmarked) | -39.5 |

| SMILES | hERG current change (%, negative = inhibition) at 10uM [%] |
| --- | --- |
| S=C(NCc1ccco1)Nc1ccc(Cl)cc1Cl | 8.1 |
| CCOc1ccc(C(=O)NC2CC3CCCC(C2)N3Cc2ccccc2)cc1 (centres unmarked) | -57.5 |
| Cc1ccc(S(=O)(=O)NC2CC3CCC2C3)cc1 (centres unmarked) | -1.07 |
| Clc1ncc(Cn2cccn2)s1 | 10.5 |
| COC(=O)c1cc(C#N)c(OC(C)C)nc1C | -6.52 |
| Cc1cc(C)cc(NC(=S)N2CCN(C(=O)c3ccco3)CC2)c1 | -0.347 |
| COc1ccc(S(=O)(=O)N(CC(=O)Nc2ccc3c(c2)OCO3)c2ccccc2OC)cc1 | 18.5 |
| O=C(CN(C(=O)c1csnn1)c1cccc2ccccc12)NC1CCCC1 | -2.34 |
| O=C(NCCNc1ccnc2cc(Cl)ccc12)c1ccccc1F | -66.4 |
| Brc1ccc(-n2cc(-c3ccccc3)c3c(NN4CCOCC4)ncnc32)cc1 | -15.7 |
| CCCN(CC(=O)Nc1ccc(Cl)cc1Cl)C(=O)CC(NC(C)=O)c1ccccc1 (centres unmarked) | 0.715 |
| O=C(CN1CCN(S(=O)(=O)c2ccc(Cl)cc2)CC1)c1ccc(O)c(O)c1 | -59.5 |
| Cc1cc(N2CCN(C)CC2)nc2ccc(NC(=S)N3CCC4(CC3)OCCO4)cc12 | -34 |
| O=C1CSC(c2cn(-c3ccccc3)nc2-c2cccs2)N1Cc1ccccc1 (centres unmarked) | -1.38 |
| O=S(=O)(c1cccs1)N1CCCc2cccc(O)c21 | 7.34 |
| O=C(CSc1nc(=O)n(CCCN2CCOCC2)c2c1CCCC2)Nc1cccc([N+](=O)[O-])c1 | -67.7 |
| COC(=O)c1cc(S(=O)(=O)NCc2cccs2)c[nH]1 | 19.1 |
| CN(C)S(=O)(=O)c1ccc(NC(=O)CN2CCOCC2)cc1 | 9.72 |
| Cc1n(C)c2cc(Cl)ccc2[n+]1Cc1ccccc1.[I-] | -3.49 |
| Cc1sc2nc(CN3CCCCC3)nc(Nc3ccc4c(c3)OCCO4)c2c1C | -85.8 |
